Sampled rows, rich in hits. Any-hit rate of the full collection: about 2.7%.
KKLEB cytotox: cytotoxicity in KKLEB CF airway cells, primary screen, cytotoxicity control for CF NF-kB inhibitor project, cell-based, uHTS, fluorescence assay plates | activity change (cytotoxicity), % at 5 µM | KKLEB CF airway cells viability, ATPlite luminescence, overnight; stronger effect = lower value; cells stimulated with P. aeruginosa culture filtrate | 0.36% of 360,000 active;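 active = corrected activity change at or below -50% at 5 µM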
HIF-2a inh: HIF-2a reporter inhibitors, primary screen, luminescence, 786-0 RCC cells | 786-0 RCC cells HIF-2a reporter, luciferase luminescence, overnight | inhibition, % at 18.8 µM | AID 624352, 2012 | 0.72% of 360,000 active;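 active = inhibition of the luminescence signal of 40% or more relative to plate controls, in a single-dose primary screen at 18.75 µM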
TRPM1 prom inh: inhibitors of MITF-dependent TRPM1 promoter reporter, primary screen, cell-based, SK-MEL-5, single point, luciferase. AID 488899, 2010. inhibition, % at 12.5 µM. 0.83% of 330,000 active. SK-MEL-5 TRPM1 promoter luciferase, 24 h;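 active = mean inhibition across replicates of 60% or more, whatever share of single replicates reaches that level; inconclusive = some that reach 60%, reason not given; inactive = mean inhibition across replicates below 60%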
Shn3 inh set2: reduction of Shn3 3'UTR firefly luciferase signal, primary screen, Schnurri-3 inhibitor project, cell-based, Clone20 osteoblasts, set 2; Clone20 osteoblast Shn3 3'UTR firefly luciferase, 24 h; inhibition, % at 12.5 µM; 0.52% of 360,000 active; AID 588674, 2011;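 active = mean inhibition of at least 75% with every replicate also reaching 75%; inconclusive = mean inhibition at least 75% but some replicate below; inactive = mean inhibition below 75%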;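 also: 0% = median of neutral control wells and 100% = pilot-screen positive control compound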
CF NFkB inh: inhibitors of PAF-induced NF-kB signaling, primary screen, cell-based, GFP fluorescence, uHTS | KKLEB NF-kB-GFP reporter, GFP fluorescence overnight | inhibition, % at 5 µM | 0.86% of 360,000 active | AID 588850, 2011;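 active = at least 50% inhibition at 5 µM, scaled per plate between neutral and stimulator controls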;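 also: PAF is a Pseudomonas aeruginosa culture filtrate used as stimulus; plate controls were PAF-stimulated DMSO wells for no effect and unstimulated DMSO wells for full effect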
Peg3 promoter: Peg3 promoter-driven luciferase inhibitors, primary screen, cell-based, HeLa, luciferase luminescence | HeLa PEG-Prom luciferase reporter, overnight | inhibition, % at 20 µM | 1.7% of 360,000 active;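 active = inhibition of at least 50% at 20 µM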
Numbers without * were called inactive; ? = inconclusive; · = no result given.

SMILES	KKLEB cytotox	HIF-2a inh	TRPM1 prom inh	Shn3 inh set2	CF NFkB inh	Peg3 promoter
CCCCCn1c(=O)c(C(=O)Nc2nc3ccccc3[nH]2)c(O)c2ccccc21	-52*	15	6	-3	30	23
Cc1ccccc1NC(=O)N1Cc2ccccc2-n2nncc2C1	16	-12	·	7	-20	-6
CC12CC[C@H]3[C@@H](CCC4(O)C[C@H](O)CCC34/C=N/NC(=O)c3ccccc3F)C1(O)CCC2C1=CC(=O)OC1 (some centres not stated)	19	-4	-15	·	-12	28
COc1cc2c(cc1OC)C1C(=O)c3ccc4c(c3OC1CO2)CC(C(C)C)O4 (configuration not stated)	11	-24	40	85*	9	16
N=c1c2c(n(Cc3ccc(Cl)cc3Cl)c3c1CCC3)CCCC2	7	11	53	86*	-7	28
NC(N)=Nc1ccc2[nH]c3c(c2c1)C[C@@]1(O)[C@H]2Cc4ccc(O)c5c4[C@@]1(CCN2CC1CC1)[C@H]3O5	-2	16	4	-23	-24	-4
Cc1[nH]c2ccc(OC(F)(F)F)cc2c1CCNCc1ccc(Cl)cc1	-13	17	-5	15	15	111*
Cc1cc(C)cc(N2C(=O)NC(=O)/C(=C\c3cccn3-c3ccccc3)C2=O)c1	5	43*	66*	74	28	75*
CCC(c1nnnn1Cc1ccccc1)N1CCC2(CC1)C(=O)NCN2c1ccccc1 (configuration not stated)	4	2	·	8	-15	18
CN(CC=CCN(C)P(=S)(N1CC1)N1CC1)P(=S)(N1CC1)N1CC1	16	4	-7	17	-15	5
O=C(CCN1CC1)OCCOC(=O)CCN1CC1	-11	8	10	-25	21	13
c1cc2c(cc1NC1=NCCO1)CCCC2	15	-12	-5	-11	-10	-72
CCOC(=O)[C@]12Cc3cc(OC)ccc3[C@H]1N(Cc1ccccc1)C(=O)c1ccccc12	6	5	6	-8	6	17
COC1=C(C)C(=O)C2=C(C1=O)C(CO)N1C(C#N)C3CC4C(C1C2N1CCOC41)N3C (configuration not stated)	-23	30	76*	-6	88*	95*
C[N+]1(C)[C@@H]2CC[C@H]1CC(OC(=O)C(c1ccccc1)c1ccccc1)C2 (some centres not stated)	1	12	1	-12	-2	12
CNC(=O)Oc1cccc2c1OC(C)(C)O2	3	17	3	-18	12	-9
CC(=O)OC1C(O)C(C)OC(OC2C(OC(=O)C3CCC4C(C3)OC3(CC(OC(=O)/C=C/c5ccccc5)C(C)CO3)C43CO3)OC(C)C(O)C2OC(C)=O)C1O (configuration not stated)	-23	65*	87*	96*	90*	93*
CN(C)P1(=O)N(C)CCN1C	-3	5	·	4	17	17
O=c1[nH]c(=S)[nH]c(O)c1N=Nc1ccc(S(=O)(=O)N2CCc3ccccc32)cc1	-26	19	64*	-24	56*	26
COc1ccc(C(=O)OCC2CN2c2cccc([N+](=O)[O-])c2)cc1 (configuration not stated)	·	-34	·	·	·	·
CC12CC[C@H]3[C@@H](CCC4(O)C[C@H](O)CCC34/C=N/NC(=O)c3ccccc3O)C1(O)CCC2C1=CC(=O)OC1 (some centres not stated)	18	10	6	-1	-13	81*
O=C(Nc1ccc(C(=O)O)cc1)Oc1ccc(N(CCCl)CCCl)cc1	-10	-8	·	13	9	4
C=C(C=O)CC1CC(O)[C@]2(C)OC3CC4OC5C[C@]6(C)O[C@]7(C)CCC8OC9C[C@]%10(C)OC%11C(C)=CC(=O)OC%11CC%10OC9C[C@@H](C)C8OC7CC6O[C@]5(C)CC5OC5C4OC3CC2O1 (some centres not stated)	-70*	94*	96*	59	91*	100*
Cc1ccc2[nH]c(C)c(CCNCc3ccco3)c2c1	5	10	-2	8	-27	-8
CCOC(=O)c1cc2c(cn1)[C@@H](CCO)NC2	13	-1	-6	-12	-26	4
SMILES	KKLEB cytotox	HIF-2a inh	TRPM1 prom inh	Shn3 inh set2	CF NFkB inh	Peg3 promoter
COc1cc(C=C2C(=O)NC(=O)NC2=O)ccc1OCc1ccc([N+](=O)[O-])cc1	-2	-203	-67	-54	-24	-248
Cc1cccc(C)c1-n1nnnc1C(CCc1ccccc1)N1CCC(n2c(=O)[nH]c3ccccc32)CC1 (configuration not stated)	-18	0	·	16	48	98*
CN(C)c1ccc(C(=O)N/N=C/C23CC[C@@H](O)CC2(O)CC[C@@H]2[C@@H]3CCC3(C)C(C4=CC(=O)OC4)CCC23O)cc1 (some centres not stated)	-52*	21	75*	·	21	105*
CCC(c1nnnn1Cc1ccccc1)N1CCC(n2c(=O)[nH]c3ccccc32)CC1 (configuration not stated)	-71*	-23	·	32	99*	75*
CCOc1cccc(CNCCc2c(C)[nH]c3ccc(OC(F)(F)F)cc23)c1O	-29	6	98*	?	24	107*
O=C(OC1CCN(CCCl)CC1)C(c1ccccc1)c1ccccc1	44	13	39	93*	1	10
COc1ccc(N2C(=O)CC(N3CCC(n4c(=O)[nH]c5ccccc54)CC3)C2=O)cc1 (configuration not stated)	-16	17	-10	-7	-1	9
CC12CCC3C(CC=C4CC(O)CCC43C)C1C/C(=C\c1ccccc1F)C2=O (configuration not stated)	-29	-15	-17	4	40	51*
Cc1cccc(Cn2cc(C=O)c3ccccc32)c1	2	11	23	33	7	69*
CC(=O)C1CCC2(O)C3CCC4=CC(=O)CCC4(C)C3CCC12C (configuration not stated)	4	4	4	-2	13	-5
CN(C)c1ccc(/C=C/c2cc[n+](C)c3ccccc23)cc1	2	-11	82*	81	-114	31
S=C=Nc1cccc(C2(N3CCCCC3)CCCCC2)c1	-5	-15	75*	-4	4	64*
CN(C)c1ccc(/C=C/C=C/c2sc3ccccc3[n+]2C)cc1	-9	0	63*	·	22	29
CC[n+]1c(/C=C/N(C)c2ccccc2)sc2ccc(Cl)cc21	-45	0	67*	92*	27	35

Source: PubChem
